Compound activity: PubChem BioAssay, National Center for Advancing Translational Sciences (NCATS)
Cruzain noTriton – inhibitors of Trypanosoma cruzi cruzain without detergent; P25779; 200,000 tested, 2.3% active; Potency, µM, usual class: inhibitors; purified cruzain, Z-FR-AMC fluorescence, no detergent; AID 1476; note: nearly all actives have a fitted effect of over 40% in size
Target sequence (P25779 123-467 limits assumed): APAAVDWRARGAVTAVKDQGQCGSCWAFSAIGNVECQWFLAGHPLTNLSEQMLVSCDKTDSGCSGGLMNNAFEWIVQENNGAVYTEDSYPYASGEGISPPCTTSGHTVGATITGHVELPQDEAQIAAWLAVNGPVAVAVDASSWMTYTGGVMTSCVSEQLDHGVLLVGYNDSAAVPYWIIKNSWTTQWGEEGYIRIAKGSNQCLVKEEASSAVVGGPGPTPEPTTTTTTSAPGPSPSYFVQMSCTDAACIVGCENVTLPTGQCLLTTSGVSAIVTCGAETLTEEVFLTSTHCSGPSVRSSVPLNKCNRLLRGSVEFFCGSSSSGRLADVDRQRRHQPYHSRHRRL
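Detergent-free condition (0.00005% Triton X-100) in acetate buffer pH 5.5 with DTT. 1.5 nM enzyme and compound were pre-mixed 15 min, then 2 uM Z-FR-AMC substrate added; reaction progress from fluorescence change between first and third reads (60 s).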
Cruzain Triton – inhibitors of Trypanosoma cruzi cruzain with detergent; P25779; purified cruzain, Z-FR-AMC fluorescence, 0.01% Triton; Potency, µM, usual class: inhibitors; 200,000 tested, 0.43% active; AID 1478; note: nearly all actives have a fitted effect of over 40% in size
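Sodium acetate buffer (100 mM, pH 5.5) containing 5 mM DTT and 0.01% Triton X-100 hosted 1.5 nM cruzain and test compound for 15 min at room temperature. Cleavage of 2 uM Z-FR-AMC was then tracked by fluorescence.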
Large screens that a line does not name were inactive. A selection: hits, their analogues and other compounds. The true share with any hit is near 2.4%. Calls come from the whole dose curve; as a rule, active = well fitted curve in the direction sought with a large enough effect; inconclusive = small, poorly fitted or top-dose-only effect, or another doubt; inactive = no such curve, though single readings can be large; an effect the other way counts as inactive or inconclusive.

CCOc1ccc(NC(=O)c2ccc3c(c2)c(C)c(C)n3Cc2ccc(F)cc2)cc1	Cruzain noTriton 25.1µM
O=C(NCc1cn2ccsc2n1)c1cccc(C(F)(F)F)c1	none
O=c1oc2c(CN3CCOCC3)c(O)c(Cl)cc2c2c1CCC2	Cruzain noTriton inconclusive, Cruzain Triton 25µM
COc1ccc(CNC(=O)c2cccs2)cc1	none
Cc1cccc(-c2nc(SCCCOc3cc(C)c(Cl)c(C)c3)n3[nH]c(=O)cc3n2)c1	none
CCC1=C2CC[C@H]3C(=O)N(c4ccccc4)C(=O)[C@H]3[C@H]2[C@@]2(C)C(=O)N(CC(=O)OC)C(=O)N2C1=O	none
Cc1ccc(S(=O)(=O)N(C(=O)c2ccncc2)c2ccc3oc4c(c3c2)CCCC4)cc1[N+](=O)[O-]	Cruzain noTriton 13µM
Cc1cc2cc(C#N)c(NCCNC(=S)NCCCN3CCOCC3)nc2cc1C	Cruzain noTriton inconclusive, Cruzain Triton 25µM
COc1cc(NC(=O)CSc2nc3ccccc3cc2Cc2ccccc2)cc(OC)c1	Cruzain noTriton 31.6µM
Cc1ccc2c(CNC3CCC(C)CC3)c(C(=O)O)n(Cc3cccc(F)c3)c2c1 (configuration not stated)	none
CCSC1=C(C#N)C(c2cccs2)C(C(=O)OC)=C(C)N1 (configuration not stated)	none
CC(C)c1ccc(N2C(=O)CC(Sc3ncn[nH]3)C2=O)cc1 (configuration not stated)	Cruzain noTriton 3.98µM
O=[N+]([O-])c1ccc(S(=O)(=O)N2CCn3cccc3C2c2ccc(Br)cc2)cc1 (configuration not stated)	Cruzain noTriton inconclusive
CC(=O)c1ccc(NC(=O)c2ccc(-c3nc(COc4ccc(C)cc4)c(C)o3)cc2)cc1	Cruzain noTriton 1µM
Cc1cccc(OCCCn2c(CCNC(=O)C(C)(C)C)nc3ccccc32)c1	Cruzain noTriton inconclusive
Cc1ccc2c(c1)N(CCCC(=O)NCc1cccc(F)c1)C(=O)CO2	none
CCc1ccccc1NC(=O)c1nnn(CC(=O)Nc2c(C)cc(C)cc2C)c1N	Cruzain noTriton 31.6µM
CCCCOc1ccc(S(=O)(=O)NCc2csc(-c3ccc(OC)cc3)n2)cc1	none
CCN1CCSc2ccc(C(=O)NCc3cccc(F)c3)cc21	none
Cc1sc(/C=C2\C(=O)ON=C2c2ccccc2)cc1Br	Cruzain noTriton 25.1µM, Cruzain Triton inconclusive
COc1ccc(C2Nc3ccccc3C(=O)N2Cc2ccco2)cc1COc1ccc(F)cc1 (configuration not stated)	Cruzain noTriton 25.1µM
O=C(N/N=C/c1ccc2c(c1)OCO2)C1COc2ccccc2O1 (configuration not stated)	none
CCn1c(CNc2ccc(F)cc2)nnc1SCCN1CCCCC1	none
CC(=O)N1c2ccccc2CC1C(=O)N1CCN(c2ccccc2F)CC1 (configuration not stated)	none
CC(C)C(NC(=O)OCc1ccccc1)C(=O)O (configuration not stated)	none
NC(=O)C1CCN(S(=O)(=O)c2ccc(N3CCCCS3(=O)=O)cc2)CC1	none
CC1CCC2(CC1)NC(=O)N(CC(=O)Nc1nc(-c3ccc(F)cc3)cs1)C2=O (configuration not stated)	Cruzain noTriton 25µM
COc1ccc(NC(=O)Cn2cnc3c(oc4ccccc43)c2=O)cc1OC	none
COc1ccc(N2C(=O)CC(S/C(N)=N/N=C(\C)c3cccs3)C2=O)cc1 (configuration not stated)	none
CC(=O)c1cccc(NC(=O)CN2C(=O)c3cccnc3Sc3ccccc32)c1	none
CCn1c(C(=O)Nc2ccccc2C(=O)OC)cc2sc(Cl)cc21	none
COc1ccc(/C=C/C(=O)NCc2cn(C)nc2C)cc1COc1ccc(Cl)cc1Br	Cruzain Triton 14.1µM
CSc1ccc(/C=c2\s/c(=C\C(=O)C(C)(C)C)n(CC(=O)NCCC3=CCCCC3)c2=O)cc1	Cruzain noTriton 3.2µM
CCN(CC)c1ccc(NC(=O)CSc2nnc(C)c(=O)[nH]2)cc1	none
Cc1ccc(-c2nc3c(cnn3-c3ccccc3)c(=O)n2-c2ccc(Cl)cc2)cc1	none
CCOC(=O)c1sc(Nc2nc3c(OC)cccc3s2)cc1C	none
Cc1ccc2nc(NC(=O)c3cccc(-c4cc5ccccc5oc4=O)c3)sc2c1	Cruzain noTriton 10µM
COC(=O)c1ccc(NC(=O)N2CCN(c3nnc(C)c4c(C)n(-c5ccccc5)nc34)CC2)cc1	none
CCOC(=O)c1c(NC(=O)C(=O)N/N=C/c2ccccc2OC)sc2c1CCCCC2	Cruzain noTriton 10µM
CCOc1ccc(S(=O)(=O)N2CCCCC2)c2ccccc12	none
O[N+]1=CC=CCC1=S.On1ccccc1=S.[Zn]	Cruzain noTriton 2.5µM, Cruzain Triton 3.2µM
NC(=S)N/N=C/c1ccc(-c2cc(Cl)cc(Cl)c2)o1	Cruzain noTriton 10µM, Cruzain Triton 4.47µM
COc1cc(C)ccc1OCCSc1nc2ccc(NC(C)=O)cc2s1	Cruzain noTriton inconclusive
Cc1ccc(N2C(=O)CS(=O)(=O)C23C(=O)N(Cc2ccc(Cl)cc2)c2ccccc23)cc1C (configuration not stated)	Cruzain noTriton 13µM
CCn1c(C(=O)N2CCCC(C(=O)N3CCN(c4cc(C)ccc4C)CC3)C2)cc2sccc21 (configuration not stated)	Cruzain noTriton inconclusive
O=C(NC1(C(F)(F)F)C(=O)Nc2c1c(=O)[nH]c(=O)n2-c1ccc(F)cc1)c1ccccc1 (configuration not stated)	none
